Laboratory results as given in PubChem BioAssay (NCI).
Several values for one entry are separate records, joined by “and”; a condition that tells them apart may be missing. Equal values may be shown once. About 79,000 compounds went through this panel and 15% of them were active in at least one assay; those are over-represented in the sample as a whole. The source holds several records for some structures; these can differ, active in one and inactive in another. Activity calls are given as the source filed them. Cut-off read from the data, not from the text of the source: active = growth inhibition above about 70%; inactive = the rest.

Legend:
[1] = NCI Yeast Anticancer Drug Screen. Data for the rad50 strain (AID 155);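 note: 0% = growth of vehicle-only cultures of the same strain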; conditions: S. cerevisiae rad50 strain growth inhibition, stronger effect = higher value
In short: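 Yeast carrying a defined DNA repair defect were exposed to test compounds, and growth was compared with vehicle-treated controls to give percent inhibition.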

[2] = NCI Yeast Anticancer Drug Screen. Data for the mec2-1 strain (AID 157); conditions: S. cerevisiae mec2-1 strain, stronger effect = higher value
In short: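 Compounds were applied to mec2-1 yeast cells. Their growth was then compared with that of vehicle-treated cultures to give growth inhibition.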

[3] = NCI Yeast Anticancer Drug Screen. Data for the sgs1 mgt1 strain (AID 161);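 note: 0% = growth of cultures given vehicle only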; conditions: S. cerevisiae sgs1 mgt1 strain, stronger effect = higher value
In short: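 Growth of a repair-deficient yeast mutant was monitored after compound treatment and expressed as inhibition relative to vehicle-treated cultures.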

[4] = NCI Yeast Anticancer Drug Screen. Data for the cln2 rad14 strain (AID 165);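 note: 0% = growth equal to vehicle treated cultures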; conditions: S. cerevisiae cln2 rad14 strain, stronger effect = higher value
In short: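 Strain: cln2 rad14 yeast, altered in cell cycle control and DNA damage repair. Read-out: growth inhibition vs vehicle.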

[5] = NCI Yeast Anticancer Drug Screen. Data for the bub3 strain (AID 167); conditions: S. cerevisiae bub3 mutant strain, stronger effect = higher value
In short: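 Compounds were applied to a genetically altered yeast strain carrying a cell-cycle control defect. Growth inhibition was scored against vehicle-treated controls.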

[6] = NCI Yeast Anticancer Drug Screen. Data for the mlh1 rad18 strain (AID 175); conditions: S. cerevisiae mlh1 rad18 strain growth inhibition, stronger effect = higher value
In short: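 A repair-deficient yeast strain is exposed to test compound, and growth is scored relative to vehicle-treated controls.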

[7] = at 5.0 µM (retest, dose inferred, filed as 0.5)
[8] = at 50.0 µM (retest, dose inferred, filed as 5.0)

Measured: growth inhibition

CC(C)C1=C(O)C2=C(C(=O)C1=O)C1(C)CCCC(C)(C)C1CC2O (centres undefined)
inactive: [1]; [7] 42% | [1]; at 50.0 µM 36.9% and 14.3% | [2]; [7] 55% | [2]; at 50.0 µM 22.1% and -9.35% | [3]; [7] 48% | [3]; at 50.0 µM 45% and 39.5% | [4]; [7] 46% | [4]; at 50.0 µM 32.4% and 6.45% | [5]; at 50.0 µM 56.6% and 17.4% | [6]; [7] 56%
83.1% (active) and 21.6% (inactive): [6]; at 50.0 µM
active: [1]; [8] 98% | [2]; [8] 98% | [3]; [8] 98% | [4]; [8] 98% | [5]; [7] 75% | [5]; [8] 97% | [6]; [8] 98%

CN=c1sc2nc(C#N)c(C#N)nc2n1C
active: [1]; at 50.0 µM 85.3% | [3]; at 50.0 µM 75.3% | [5]; at 50.0 µM 89.8% | [6]; at 50.0 µM 81.5%
inactive: [1]; [7] -15% | [1]; [8] 44% | [2]; [7] -8% | [2]; [8] 61% | [2]; at 50.0 µM 40.1% | [3]; [7] -23% | [3]; [8] 35% | [4]; [7] 2% | [4]; [8] 23% | [4]; at 50.0 µM 63.1% | [5]; [7] -22% | [5]; [8] 69% | [6]; [7] -8% | [6]; [8] 58%

O=C1c2cccc(NCCCNCCO)c2C(=O)c2cccc(NCCCNCCO)c21
active: [6]; at 50.0 µM 81.5% and 83.4%
12.7% (inactive) and 88.5% (active): [3]; at 50.0 µM
inactive: [1]; [7] 33% | [1]; [8] 47% | [1]; at 50.0 µM 43.2% and 9.05% | [2]; [7] -8% | [2]; [8] 2% | [2]; at 50.0 µM 23.6% and 5.3% | [3]; [7] 26% | [3]; [8] 39% | [4]; [7] 30% | [4]; [8] 39% | [4]; at 50.0 µM 9% and 48.1% | [5]; [7] 13% | [5]; [8] 39% | [5]; at 50.0 µM -8.35% and 63.1% | [6]; [7] 15% | [6]; [8] 42%

CCC(C)[P+](c1ccccc1)(c1ccccc1)c1ccccc1 (centres undefined)
72.4% (active) and 53.9% (inactive): [6]; at 50.0 µM
inactive: [1]; [7] 2% | [1]; [8] 36% | [1]; at 50.0 µM 62.9% and 33.3% | [2]; [7] 18% | [2]; [8] 60% | [2]; at 50.0 µM 66% and 29.6% | [3]; [7] -8% | [3]; [8] 23% | [3]; at 50.0 µM 53.9% and 19.9% | [4]; [7] -4% | [4]; [8] 25% | [4]; at 50.0 µM 58.1% and 36% | [5]; [7] -3% | [5]; [8] 30% | [5]; at 50.0 µM 57.8% and 36% | [6]; [7] 21% | [6]; [8] 54%

CCSC(=NC)Nc1ccc(Oc2ccc(Cl)cc2)cc1
inactive: [1]; [7] 38% | [2]; [7] 39% | [2]; at 50.0 µM 67.8% | [3]; [7] 40% | [4]; [7] 33% | [5]; [7] 46% | [6]; [7] 46%
active: [1]; [8] 90% | [1]; at 50.0 µM 81.9% | [2]; [8] 83% | [3]; [8] 99% | [3]; at 50.0 µM 92.4% | [4]; [8] 75% | [4]; at 50.0 µM 71.1% | [5]; [8] 72% | [5]; at 50.0 µM 88.2% | [6]; [8] 97% | [6]; at 50.0 µM 81.6%

CCCCCCC(C(=O)OCC)N1C(=O)c2ccccc2S1(=O)=O (centres undefined)
active: [5]; at 50.0 µM 88.5%
inactive: [1]; [7] -3% | [1]; [8] 36% | [1]; at 50.0 µM 2.55% | [2]; [7] -5% | [2]; [8] 10% | [2]; at 50.0 µM 21.7% | [3]; [7] -4% | [3]; [8] 65% | [3]; at 50.0 µM 30.5% | [4]; [7] -3% | [4]; [8] 16% | [4]; at 50.0 µM 12.2% | [5]; [7] 10% | [5]; [8] 55% | [6]; [7] 5% | [6]; [8] 36% | [6]; at 50.0 µM 61.9%

COC(=O)CSC(=S)N1CCOCC1
inactive: [1]; [7] 2% | [1]; [8] 6% | [1]; at 50.0 µM -6.85% | [2]; [7] 9% | [2]; [8] 4% | [2]; at 50.0 µM -5.75% | [3]; [7] 4% | [3]; [8] 22% | [3]; at 50.0 µM -5.3% | [4]; [7] 7% | [4]; [8] -4% | [4]; at 50.0 µM -38% | [5]; [7] -3% | [5]; [8] -5% | [5]; at 50.0 µM -10.1% | [6]; [7] 4% | [6]; [8] 5% | [6]; at 50.0 µM 24.2%

C[N+]1(Cc2ccc(Cl)c(Cl)c2)CCCC1C1CCCN(Cc2ccc(Cl)c(Cl)c2)C1 (centres undefined)
inactive: [1]; [7] -4% | [1]; [8] 51% | [1]; at 50.0 µM 6.55% and -11.7% | [2]; [7] -2% | [2]; [8] 59% | [2]; at 50.0 µM -3.95% and 3.6% | [3]; [7] 3% | [3]; at 50.0 µM 5.3% and 14% | [4]; [7] -11% | [4]; [8] 27% | [4]; at 50.0 µM -15.3% and 42.5% | [5]; [7] -1% | [5]; [8] 61% | [5]; at 50.0 µM 22.2% and 15.3% | [6]; [7] -2% | [6]; at 50.0 µM 29.1% and 48.3%
active: [3]; [8] 80% | [6]; [8] 76%
